Data from PubChem BioAssay AID540359 (Broad Institute, 2011).
Measured potencies and affinities stand elsewhere. A number with no mark means an inactive call. No rule for the calls is given here.

These compounds were tested against UDP-galactopyranose mutase (Mycobacterium tuberculosis (strain ATCC 25618 / H37Rv)) (UniProt P9WIQ1) (assay: UDP galactopyranose mutase inhibitors, Mycobacterium tuberculosis, cherry pick dose confirmation (AID 540359)). Conditions: purified UGM enzyme, plate reader activity; series mostly up to 50 µM; activity change, negative = inhibition: at the top concentration.
UDP-galactopyranose mutase (Mycobacterium tuberculosis (strain ATCC 25618 / H37Rv)), sequence (P9WIQ1 whole entry, looked up): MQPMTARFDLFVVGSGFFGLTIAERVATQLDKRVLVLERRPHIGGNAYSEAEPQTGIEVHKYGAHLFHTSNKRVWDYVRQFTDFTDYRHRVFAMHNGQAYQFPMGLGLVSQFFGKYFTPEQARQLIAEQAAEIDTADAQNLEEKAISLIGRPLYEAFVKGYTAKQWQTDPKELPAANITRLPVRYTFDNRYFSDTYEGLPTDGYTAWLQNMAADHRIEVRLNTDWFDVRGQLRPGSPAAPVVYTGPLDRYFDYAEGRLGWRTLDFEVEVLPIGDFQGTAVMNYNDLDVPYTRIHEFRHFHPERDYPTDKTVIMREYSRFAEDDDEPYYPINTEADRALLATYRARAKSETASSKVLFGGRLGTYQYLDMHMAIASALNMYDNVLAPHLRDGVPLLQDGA
`COc1ccc(-c2cc(=O)[nH]c3ccccc23)cc1` was tested, and the “activity change, negative = inhibition” value was -4.6%. With `O=C(O)c1ccccc1C(=O)OCCCCOC(=O)c1ccccc1C(=O)O` the “activity change, negative = inhibition” value was -7.41%. With `O=C(Nc1ccccc1F)C(=Cc1sc(N2CCOCC2)nc1-c1ccccc1)C(=O)Nc1ccccc1F` the “activity change, negative = inhibition” value was -2.18%. For `Cc1cc(C(=O)OCC(=O)Nc2c(Cl)cccc2Cl)c(C)o1`, the “activity change, negative = inhibition” value was -2.82%. With `CCOC(=O)c1cnc2ccc(Cl)cc2c1NCCN(C)C` the “activity change, negative = inhibition” value was -0.284%. In the case of `O=C1C2C3C=CC(C3)C2C(=O)N1CCN1CCN(S(=O)(=O)c2ccc3ccccc3c2)CC1` (stereo not drawn), the “activity change, negative = inhibition” value was -0.268%. With `CCc1ccc(C(CC(=O)c2ccc(Cl)cc2)C(=O)O)cc1` (stereo not drawn) the “activity change, negative = inhibition” value was -0.867%. `Cc1n[nH]c(=O)c2c(NC(=O)CSc3nnc(-c4ccco4)n3C)oc(C)c12` was tested, and the “activity change, negative = inhibition” value was -7.02%. In the case of `COc1ccc(N2C(=O)c3cccc4c(N(C)CCO)ccc(c34)C2=O)cc1`, the “activity change, negative = inhibition” value was 7.74%. With `COC(=O)C1=CC(C(=O)c2cccs2)=NN(c2ccc(OC)cc2)C1C(=O)OC` (stereo not drawn) the “activity change, negative = inhibition” value was -9.84%. With `COc1ccc2[nH]c(C)c(CCN(Cc3cccs3)C(=S)Nc3ccccc3OC)c2c1` the “activity change, negative = inhibition” value was -8.12%. With `CCOC(=O)C1CCCN(C(=O)C2c3ccccc3Oc3ccccc32)C1` (stereo not drawn) the “activity change, negative = inhibition” value was -19.5%. For `Cc1c(N=C2N=C(NC(=O)c3ccc(F)cc3)c3ccccc32)c(=O)n(-c2ccccc2)n1C`, the “activity change, negative = inhibition” value was -29%. With `O=S(=O)(c1ccccc1)N(CC1CO1)c1cc(Cl)ccc1Cl` (stereo not drawn) the “activity change, negative = inhibition” value was -0.131%. In the case of `COc1cccc(C(=O)OCC(=O)NCc2ccc3c(c2)OCO3)c1OC`, the “activity change, negative = inhibition” value was -0.378%. In the case of `COc1ccccc1N1CCN(C2CCCN(C(=O)CCC(=O)N(C)C)C2)CC1` (stereo not drawn), the “activity change, negative = inhibition” value was 0.112%. With `O=C(COC(=O)COc1cccc(Br)c1)NCc1ccc2c(c1)OCO2` the “activity change, negative = inhibition” value was -0.801%. In the case of `N#C/C(=C(/O)CSc1ccccc1C(=O)O)c1nc2ccccc2s1`, the “activity change, negative = inhibition” value was -7.99%. `CCN(C(=O)COC(=O)c1ccc(O)cc1O)c1c(N)n(Cc2ccccc2)c(=O)[nH]c1=O` was tested, and the “activity change, negative = inhibition” value was -2.73%. In the case of `Cc1nn(-c2ccccc2)c(Cl)c1C(=O)NCC1CCCO1` (stereo not drawn), the “activity change, negative = inhibition” value was -0.88%. For `Cn1cccc1C(=O)NC(=O)COC(=O)CC12CC3CC(CC(Br)(C3)C1)C2`, the “activity change, negative = inhibition” value was 4.1%. With `O=C(N=c1ccn(-c2nc3ccccc3nc2NS(=O)(=O)c2ccc(Cl)cc2)cc1)c1cccs1` the “activity change, negative = inhibition” value was 21.6%. `COc1ccccc1NC(=O)c1sc2nc(Cc3ccccc3)cc(C(F)(F)F)c2c1N` was tested, and the “activity change, negative = inhibition” value was -21.8%. `CC1=Nc2ccccc2/C1=C\c1nc(-c2ccc(C(F)(F)F)cc2)oc1O` was tested, and the “activity change, negative = inhibition” value was -9.96%. With `O=C(Cc1cccs1)Nc1cc(SCCO)cc([N+](=O)[O-])c1` the “activity change, negative = inhibition” value was -2.71%. In the case of `CCOc1cc(/C=C2\CCCc3c2nc2ccccc2c3C(=O)O)ccc1OC`, the “activity change, negative = inhibition” value was -2.82%. In the case of `O=S(=O)(Nc1cccnc1Cl)c1ccc(F)cc1`, the “activity change, negative = inhibition” value was -4.01%. For `CN(CC(=O)NC1CC1)S(=O)(=O)c1ccc(Br)cc1`, the “activity change, negative = inhibition” value was -4.54%.
